# Shown is part of a subset that was picked to be rich in hits.
# CHX counter – Cycloheximide Counterscreen for Small Molecule Inhibitors of Shiga Toxin | max response, % | 12% of 300,000 active | cell reporter, cycloheximide protein synthesis inhibition counterscreen; in the data active = max response mostly above about 13%, no sharp cut-off; inactive = mostly below about 14%; note: read at 38.3 µM for the half of the compounds with a filed dose
# Shiga toxin inh – A qHTS for Small Molecule Inhibitors of Shiga Toxin; 9.2% of 290,000 active; inhibition, % at 38.7 µM; Vero cells, Shiga toxin protein synthesis inhibition reporter; in the data active = inhibition mostly above about 28%, no sharp cut-off; inactive = mostly below about 43%
# AmpC inh detg – qHTS Inhibitors of AmpC Beta-Lactamase (assay with detergent); AmpC hydrolysis of nitrocefin, absorbance 480 nm, 0.01% Triton; Potency, µM (series often up to 114 µM), most hits filed as inhibitors; 0.041% of 370,000 active; AID 485294, 2010; note: nearly all actives have a fitted effect of over 25% in size
# Target sequence (P00811 whole entry, looked up): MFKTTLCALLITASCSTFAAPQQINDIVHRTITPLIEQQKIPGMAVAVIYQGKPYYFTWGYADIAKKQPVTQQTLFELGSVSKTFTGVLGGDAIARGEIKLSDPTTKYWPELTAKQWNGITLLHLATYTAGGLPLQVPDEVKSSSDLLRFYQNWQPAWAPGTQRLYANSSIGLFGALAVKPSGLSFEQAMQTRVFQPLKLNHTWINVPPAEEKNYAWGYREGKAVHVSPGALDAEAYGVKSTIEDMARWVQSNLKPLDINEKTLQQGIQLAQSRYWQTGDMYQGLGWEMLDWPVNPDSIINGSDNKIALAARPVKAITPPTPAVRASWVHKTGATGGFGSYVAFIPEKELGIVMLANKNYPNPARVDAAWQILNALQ
#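 AmpC (5.3 nM in the dispensed reagent) in 20 mM phosphate pH 7.0 with 0.01% (detergent screen) or 0.0001% Triton X-100 was preincubated with compounds for 15 min at room temperature. Nitrocefin was then added from an 800 uM solution, and hydrolysis was followed at 480 nm.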
# NS1 function inh – qHTS Assay for Inhibitors of Influenza NS1 Protein Function; Potency, µM (top dose mostly 46.1 µM); 0.4% of 270,000 active; calls by dose curve; note: actives are rising curves; nearly all actives have a fitted effect of over 50% in size
#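 A cell-based growth assay was used: compounds that relieve NS1-induced slow growth of budding yeast raise OD600. Assay medium was yeast nitrogen base with ammonium sulphate and -URA supplement, pH 6.0, with 2% galactose.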
# AmpC no deterg – qHTS Inhibitors of AmpC Beta-Lactamase (assay without detergent); Potency, µM (highest dose often 57.1 µM), actives largely listed as inhibitors; P00811; AmpC nitrocefin hydrolysis, absorbance 480 nm, 0.0001% Triton; 0.52% of 330,000 active; AID 485341, 2010; note: nearly all actives have a fitted effect of over 20% in size
#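 20 mM phosphate pH 7.0 + 0.01% (detergent screen) or 0.0001% Triton X-100; 5.3 nM AmpC reagent; cpd preinc 15 min RT; nitrocefin (800 uM stock) to start; A480 q20 s × 4 min; Activity was normalised to no-enzyme and no-compound control wells.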
# A number is an active result; . = inactive; ? = inconclusive; / = not tested or not shown. Unless noted, calls come from the whole dose curve; as a rule, active = well fitted curve in the direction sought with a large enough effect; inconclusive = small, poorly fitted or top-dose-only effect, or another doubt; inactive = no such curve, though single readings can be large; an effect the other way counts as inactive or inconclusive.
SMILES,CHX counter,Shiga toxin inh,AmpC inh detg,NS1 function inh,AmpC no deterg
COc1ccc(NC(=O)CSc2ccccn2)c([N+](=O)[O-])c1,37,102,.,.,.
COCCCNC(=O)CCCOc1ccccc1,31.3,.,.,.,.
CCCCCCCCCCCC(=O)NC(C(=O)OCC)C(O)c1cccc([N+](=O)[O-])c1 (stereo not drawn),.,.,.,.,.
COc1ccc(C(=O)N/N=C(\C)c2ccccn2)cc1OC,22,42,?,.,.
CN(C)S(=O)(=O)c1cccc(NC(=S)NC(=O)c2ccco2)c1,/,/,.,/,.
COc1ccc(CC(=O)N(CC2CCCO2)c2nc3ccccc3s2)cc1 (stereo not drawn),27,.,.,.,.
NC(=O)c1ccc(NC(=O)CNC(c2ccccc2)c2ccccc2)cc1,.,.,.,.,.
C=CCNC(=O)c1nc2ccccc2s1,51,118,.,.,.
COc1cccc(N2CCN(C(=O)c3ccc4nc(N5CCCCC5)sc4c3)CC2)c1,77,109,.,.,.
COc1ccccc1CCc1nnc(CCC(=O)NCC[C@@H]2C[C@@H]3C=C[C@H]2C3)o1,12.5,.,.,.,.
CCOC(=O)c1sc(NC(=O)CSc2nc3c(cc2C#N)CCCCC3)c(C#N)c1C,.,.,.,.,.
CC1CCC/C(=C\Nc2ccc(C(=O)O)c(O)c2)C1=O (stereo not drawn),38,82,.,.,.
Nc1ccccc1Nc1cc(-c2ccccc2)nn1-c1ccccc1,18.4,.,.,.,.
O=C(NCc1ccc2c(c1)CCO2)Nc1ccccc1,60.9,54.0,.,.,.
CCc1cccc(NC(=O)Cn2c(=O)c3cccn3c3ccccc32)c1,.,.,.,.,.
Cn1nc(C(=O)Nc2nc3ccc(S(C)(=O)=O)cc3s2)ccc1=O,.,.,.,.,.
COc1ccc(NC(=O)CC2C(=O)N(c3ccc(F)cc3)C(=O)N2Cc2cccnc2)cc1 (stereo not drawn),/,/,.,/,/
Clc1cc(Br)ccc1OCCN1CCOCC1,30.9,.,.,.,.
CC(=O)N=C1SC2CS(=O)(=O)CC2N1c1ccc(-c2nc3ccc(C)cc3s2)cc1 (stereo not drawn),18,54,.,.,.
Cc1c(C(=O)Nc2ccncc2)sc2nc(-c3ccc(F)cc3)cn12,16.8,.,?,.,.
Cc1c(Br)c([N+](=O)[O-])nn1CC(=O)N1CCc2ccccc2C1,.,.,.,.,.
CC1C/C(=N/NC(=O)c2ccc(CSc3nc4ccccc4[nH]3)cc2)CC(C)(C)C1 (stereo not drawn),.,.,.,?,.
Cc1c(/C=N/NC(=O)CNc2ccccc2)c2ccccn2c1C(=O)c1ccc(Cl)cc1,.,.,.,?,2.5µM
O=C1c2sc3nc4ccccc4n3c2C(=O)N1c1ccccc1Cl,21,116,?,.,.
COC(=O)C(C)Oc1ccc2cc(-c3ccccc3)c(=O)oc2c1 (stereo not drawn),.,.,?,.,.
SMILES,CHX counter,Shiga toxin inh,AmpC inh detg,NS1 function inh,AmpC no deterg
O=C(Cn1c(=O)n(Cc2ccc(F)cc2)c(=O)c2sc3ccccc3c21)NCc1ccccc1Cl,/,/,.,/,/
Cn1c(-c2ccccc2)cc2ccccc21,.,.,.,.,.
CCOC(=O)c1sc(NC(=O)c2nc(SCC)ncc2Cl)c(C(=O)OCC)c1C,/,/,.,/,/
COc1ccc(NC(=O)c2cc(C3CC3)nc3c2c(C)nn3-c2ccccc2)c(OC)c1,/,/,.,/,/
CCNS(=O)(=O)c1ccc(NC(=O)c2ccc(Cn3cc([N+](=O)[O-])cn3)o2)cc1,.,.,.,/,?
Cc1ccc(S(=O)(=O)N2CCN(C(=O)Cn3cnc4c3c(=O)n(C)c(=O)n4C)CC2)cc1C,/,/,.,/,.
CCCCOc1ccc(CSc2ncn[nH]2)cc1,26,.,.,.,.
CC[C@H](C)[C@H](NC(=O)CNC(=O)[C@@H](NC(=O)[C@@H](NC(=O)[C@H](Cc1ccc(O)cc1)NC(=O)[C@H](CC(C)C)NC(=O)[C@H](C)NC(=O)[C@H](CCC(N)=O)NC(=O)CNC(=O)[C@@H]1CCCN1C(=O)CNC(=O)[C@H](Cc1ccccc1)NC(=O)[C@H](Cc1cnc[nH]1)NC(=O)[C@@H](NC(=O)CNC(=O)[C@H](CCCNC(=N)N)NC(=O)[C@H](CCCNC(=N)N)NC(=O)[C@@H](NC(=O)[C@H](CC(N)=O)NC(=O)[C@@H](N)CS)[C@@H](C)O)[C@@H](C)CC)[C@@H](C)O)[C@@H](C)O)C(=O)O,.,.,/,/,/
Cc1ccc(C)c(C(=O)CN2C(=O)c3ccccc3C2=O)c1,.,.,.,.,.
CCOCCn1ccc2c(OCC(=O)Nc3ccc(OC(F)(F)F)cc3)cccc2c1=O,/,/,.,/,/
Cc1ccc(C(=O)c2cc([N+](=O)[O-])ccc2N2CCOCC2)cc1,.,.,.,.,.
COc1ccc(CCNC(=O)c2ccc(Cn3c(SCc4ccccc4)nc4cccnc43)cc2)cc1,/,/,.,/,/
CC#CC(=O)N1CCC(CO)(CCc2ccccc2)CC1,17.8,.,.,.,.
O=C(Nc1ccccc1Cl)c1sccc1-c1ccccc1,.,.,.,.,.
COc1cccc(-c2nc(N3CCN(C)CC3)c3ccccc3n2)c1O,14,.,.,.,.
Cc1cc(N2CCN(C3CCCC3)CC2)n2ncc(-c3ccccc3)c2n1,.,.,.,.,.
Cc1ccccc1NC(=S)Nc1ccccn1,26.0,52.3,.,.,.
Cc1occc1C(=O)Nc1sc2c(c1C(N)=O)CCC(C(C)(C)C)C2 (stereo not drawn),.,.,.,.,.
CC(=O)O/C(=C1/C[C@H]2[C@@H]3CC=C4C[C@@H](OC(C)=O)CC[C@]4(C)[C@@H]3CC[C@]2(C)C1=O)C(F)(F)F,/,/,/,.,/
CC(C)CC(=O)NC(=S)Nc1ccc(Cl)cn1,33.8,119.4,.,.,.
CCOC(=O)C1(C(=O)OCC)CC1c1ccccc1 (stereo not drawn),.,.,.,.,4.5µM
Cc1ccc(-c2cc3nccc(-c4cc([N+](=O)[O-])ccc4O)n3n2)cc1,/,/,.,/,/
C=CCc1c(C)nc(-c2ccccc2)nc1N/N=C/c1ccccc1,.,.,.,.,.
COc1ccc(NC(=O)c2cc(-c3ccc(C)c(C)c3O)n[nH]2)cc1Cl,.,.,?,.,18µM
COc1ccc(CC(=O)N2CCC(c3ccccc3)C2)cc1 (stereo not drawn),23.0,56.3,.,.,.
SMILES,CHX counter,Shiga toxin inh,AmpC inh detg,NS1 function inh,AmpC no deterg
COc1ccc(-c2coc3cc(O)ccc3c2=O)cc1OC,34,.,.,.,.
CC(C)c1ccc2nc(SCC(=O)NCC3CCCO3)c(C#N)cc2c1 (stereo not drawn),.,71,?,.,.
Cc1ccc(Sc2ncccc2[N+](=O)[O-])cc1,.,.,.,.,.
CCCn1c(C)nc2c(c1=O)c1nc3ccccc3nc1n2CCc1ccccc1,/,/,/,.,/
N#Cc1c(NC(=S)NC(=O)c2ccccc2)sc2c1CCCC2,33.7,35.1,.,?,.
CCc1ccc(NC(=O)c2cc(C)on2)cc1,28,51,?,.,.
C=CCn1c(O)c(C=Nc2ccccc2)sc1=S,27.7,63.7,.,.,.
Cn1ccsc1=NC(=O)c1ccc(S(C)(=O)=O)c([N+](=O)[O-])c1,43,36,.,.,.
Cc1cccc(C)c1NC(=O)CNC(=O)c1ccccc1,.,.,?,.,.
Cc1ccccc1CS(=O)(=O)c1ncc(Cl)c(C(=O)Nc2ccc(F)cc2)n1,29,.,?,.,.
Cc1cc(C(=O)N2CCc3ccccc3C2)n[nH]1,24,53,.,.,.
CCC1CN(C(=O)Nc2cc(Cl)c(OC)cc2OC)c2ccccc2O1 (stereo not drawn),/,/,.,/,/
O=C(CSc1ccccn1)Nc1ccc(Br)cn1,21,.,.,.,.
Cc1cn2c(=O)cc(COc3cccc(NC(=O)c4ccccc4C)c3)nc2s1,/,/,.,/,/
Cc1cc(S(=O)(=O)ON2C(=O)c3ccccc3C2=O)ccc1F,.,.,44.7µM,.,.
COC(=O)N/N=C1\CCCc2ccccc21,.,.,.,.,.
Nc1c(C(=O)N/N=C/c2ccccc2)cnn1-c1ccccc1,45,96,.,.,.
